ALDH1A1 inh – qHTS Assay for Inhibitors of Aldehyde Dehydrogenase 1 (ALDH1A1); Aldehyde dehydrogenase 1A1 (Homo sapiens), P00352; Purified ALDH1A1, NADH fluorescence, propionaldehyde substrate; Potency, µM (series often up to 75.3 µM), without a hit: at the top dose activity, negative = inhibition, actives largely listed as inhibitors; hit rate 7.3% among 220,000; AID 1030, 2008;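 note: plate controls were no enzyme wells and a reference inhibitor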
Target sequence (P00352 whole entry, looked up): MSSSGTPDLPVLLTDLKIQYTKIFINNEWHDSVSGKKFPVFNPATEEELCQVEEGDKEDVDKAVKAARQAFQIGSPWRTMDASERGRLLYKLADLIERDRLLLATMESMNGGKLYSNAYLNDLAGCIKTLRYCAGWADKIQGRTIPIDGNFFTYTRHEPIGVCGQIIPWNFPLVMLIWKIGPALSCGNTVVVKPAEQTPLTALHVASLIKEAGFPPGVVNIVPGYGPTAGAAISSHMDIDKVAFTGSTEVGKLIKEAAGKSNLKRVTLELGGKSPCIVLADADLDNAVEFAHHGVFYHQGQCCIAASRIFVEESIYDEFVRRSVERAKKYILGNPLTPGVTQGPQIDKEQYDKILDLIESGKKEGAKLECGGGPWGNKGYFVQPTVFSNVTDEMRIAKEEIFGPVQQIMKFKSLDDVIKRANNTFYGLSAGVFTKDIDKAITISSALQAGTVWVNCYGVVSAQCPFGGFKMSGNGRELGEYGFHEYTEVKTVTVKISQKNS
Lamin A splicing – qHTS Assay for Modulators of Lamin A Splicing; HeLa LMNA splicing GFP/RFP minigene ratio, 48 h; hit rate 0.01% among 200,000; Potency, µM (doses to about 46.1 µM), for the others: top-dose ratio change, negative = inhibition, most hits filed as inhibitors; active = well fitted inhibition curve with a large enough effect in the signal ratio, with a control signal flat, not every such curve was filed as active; inconclusive = small, poorly fitted or top-dose-only effect, or effect the other way, or a change in a side signal; the % refers to the signal ratio; note: % is set by controls: 0 for no effect and ±100 for the full control effect
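Read-out is the ratio of GFP to DsRed2 object intensity, acquired by 488 nm laser-scanning cytometry on HeLa lamin A-EGFP minigene reporter cells. Compound incubation 48 hrs at 37 °C in Opti-MEM with 2% FBS; DMSO 0.5% final.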
HTT ATP protect – qHTS Multiplex Assay to Identify Dual Action Probes in a Cell Model of Huntington: Cytoprotection (ATP); hit rate 0.14% among 230,000; PC12 HTT-Q103 induced, cytoprotection, ATP luminescence, 40 h; Potency, µM (top dose mostly 56.4 µM), without a hit: cytoprotection (ATP increase), usual class: activators; AID 1471, 2008; active = well fitted curve in the direction sought with a large enough effect; inconclusive = small, poorly fitted or top-dose-only effect, or another doubt; inactive = no such curve, though single readings can be large; an effect the other way counts as inactive or inconclusive; note: % of control where 0% means no effect; nearly all actives have a fitted effect of over 45% in size
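Stable PC12 Q103-GFP cells in serum-supplemented, phenol red-free DMEM; induction by tebufenozide at 100 nM final; compound dose series; cell viability quantified luminescently from ATP.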
HTT aggregate – qHTS Multiplex Assay to Identify Dual Action Probes in a Cell Model of Huntington: Aggregate Formation (GFP). Potency, µM (doses to about 46.1 µM), for inactives: top-dose activity change, negative = inhibition, most hits filed as inhibitors. PC12 HttQ103-GFP aggregates, Acumen cytometry, 40 h. hit rate 1.1% among 220,000; active = well fitted curve in the direction sought with a large enough effect; inconclusive = small, poorly fitted or top-dose-only effect, or another doubt; inactive = no such curve, though single readings can be large; an effect the other way counts as inactive or inconclusive; note: % is set by controls: 0 for no effect and ±100 for the full control effect; nearly all actives have a fitted effect of over 60% in size
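Huntingtin Q103 exon 1–GFP aggregates in induced PC12 cells (100 nM tebufenozide) were quantified by cytometry from lysates, with compounds dosed in titration.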
KDM4E inh – qHTS Assay for Inhibitors of Human Jumonji Domain Containing 2E (JMJD2E); Lysine-specific demethylase 4E (Homo sapiens), B2RXH2; JMJD2E catalytic domain, FDH-coupled NADH fluorescence (FDH is formaldehyde dehydrogenase); Potency, µM (highest dose often 57.1 µM), for the others: at the top dose activity change, negative = inhibition, usual class: inhibitors; hit rate 1.6% among 230,000;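 note: 0% = wells with enzyme and -100% = buffer wells without enzyme; nearly all actives have a fitted effect of over 50% in size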
Target sequence (B2RXH2 1-337 limits assumed): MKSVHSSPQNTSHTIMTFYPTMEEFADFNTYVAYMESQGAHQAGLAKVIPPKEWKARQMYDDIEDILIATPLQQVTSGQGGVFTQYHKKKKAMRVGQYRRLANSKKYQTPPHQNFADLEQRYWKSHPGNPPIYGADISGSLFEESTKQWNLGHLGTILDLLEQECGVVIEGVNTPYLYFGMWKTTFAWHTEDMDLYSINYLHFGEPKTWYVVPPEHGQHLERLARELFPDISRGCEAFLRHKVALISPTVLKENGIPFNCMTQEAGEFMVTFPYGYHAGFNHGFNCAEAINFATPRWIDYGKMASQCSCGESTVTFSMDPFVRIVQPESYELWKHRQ
HPGD block – qHTS Assay for Inhibitors of HPGD (15-Hydroxyprostaglandin Dehydrogenase); 15-hydroxyprostaglandin dehydrogenase [NAD(+)] (Homo sapiens), P15428; purified HPGD, NADH fluorescence kinetic, PGE2 substrate; Potency, µM, without a hit: top-dose activity change, negative = inhibition, actives largely listed as inhibitors; hit rate 4.3% among 150,000; note: % is set by controls: 0 for no effect and ±100 for the full control effect
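20 nM HPGD preincubated 15 min at room temperature with compound in 50 mM Tris-HCl pH 8, 0.01% Tween 20. Started with 1 mM NAD+ and 30 uM prostaglandin E2; NADH fluorescence (360/450 nm) read 5 times over 30-s intervals, last minus first.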
Active calls of the source: *; ? = inconclusive; nt = no result given; ! = not confirmed by another sample; [ ] = dose if it differs, or a comment. An excerpt weighted towards active compounds, which were near 9.2% of everything screened. Unless noted, calls come from the whole dose curve; as a rule, active = well fitted inhibition curve with a large enough effect (not every such curve was filed as active); inconclusive = small, poorly fitted or top-dose-only effect, or another doubt; inactive = no such curve, though single readings can be large or run the other way. Potency is the fitted concentration of half-maximal effect.

SMILES	ALDH1A1 inh	Lamin A splicing	HTT ATP protect	HTT aggregate	KDM4E inh	HPGD block
O=C(CN1CCN(c2ccc(O)cc2)CC1)Nc1cc([N+](=O)[O-])ccc1Cl	11.2µM*	-22.8%	1.5%[10 µM]	4.5%	14.1µM*	-8.4%
CC(=O)N1CCN(c2ccc(NCc3ccc(C)cc3)cc2)CC1	?	?	-16.8%[10 µM]	21.9%	?	0.1%
N#Cc1c(-c2ccccc2F)cc(C2CC2)nc1SCC(=O)c1cccs1	?	-13.3%	-2.4%[10 µM]	21.7%	-18.9%	-14.6%
Cc1ccc(C(C2C(=O)CC(C)(C)CC2=O)C2C(=O)CC(C)(C)CC2=O)s1	7.08µM*	?	-37.3%	11.9%	-11.2%	2.82µM*
O=C(N/N=C/c1ccc(Cl)s1)c1ccccc1[N+](=O)[O-]	nt	nt	21.8%[10 µM]	5.2%[9.22 µM]	-3.8%	nt
Cc1ccc(-n2c(C)cc(C(=O)COC(=O)C3=NNC(=O)CC3)c2C)cc1	14.5%	-3.9%	-7.5%	-29.0%	-4.8%	-0.3%
O=C1C(=O)N(CNc2ccccn2)c2ccccc21	3.16µM*	5.4%	-75.0%	1.9%	-0.1%	-17.1%
N[C@@H](Cc1c[nH]c2ccc(O)cc12)C(=O)O	28.2µM*!	?	-8.5%	7.0%	?	-8.8%
CN1CCN(CC(=O)n2c3c(c4ccccc42)CCCC3)CC1	-11.5%	4.2%	-3.5%	10.5%	-2.7%	-0.4%
C[C@H]1[C@H](C)CC[C@@]2(C(=O)O)CC[C@]3(C)C(=CC[C@H]4[C@@]5(C)C[C@@H](O)[C@H](O)[C@@](C)(CO)[C@@H]5CC[C@@]43C)[C@@H]12	nt	nt	15.7%	nt	nt	nt
CC1=CCC[C@@H]2[C@@](C)(CC/C(C)=C/C(=O)O)[C@H](C)CC[C@@]12C	-1.9%	-9.7%	nt	-0.5%	1.2%	?
CC(C)C(=O)N1CCc2cc(-c3csc(N)n3)ccc21	14.1µM*	7.3%	-28.5%	7.7%	-17.6%	20µM*
C=C1CCN([C@H](C(=O)NCc2ccccc2)C(C)C)S(=O)(=O)c2ccccc21	nt	nt	18.5%[10 µM]	28.9%[9.22 µM]	4.1%	nt
CN(C)c1ccc(C=NCCC2(O)CCOC(C)(C)C2)cc1 (configuration not stated)	0.562µM*	-10.4%	-8.2%[10 µM]	-9.7%	-9.5%	-18.8%
CCCCC(=O)Nc1nc(C)c(-c2csc(Nc3cc(OC)ccc3OC)n2)s1	1.9%	?	?	?	?	-25.6%
Cn1cc(C2=C(c3ccc(Cl)cc3Cl)C(=O)NC2=O)c2ccccc21	-10.3%	?	31.6µM*!	nt	2.4%	2.6%
COc1ccc(O)c(CN2CCN(CCc3ccccc3)C(CCO)C2)c1 (configuration not stated)	-6.8%	?	35.7%[10 µM]	11.1%[9.22 µM]	-17.4%	nt
N#Cc1ccc(CSc2nnc(Cc3cccs3)n2Cc2ccco2)cc1	11.2µM*	-2.0%	0.3%	17.7%	1.6%	-20.1%
C/C(N)=C(/C#N)C(=O)CSc1nnc(SCc2ccc(Cl)cc2)s1	-10.6%	?	-4.3%[10 µM]	11.2µM*	5.1%	-14.5%
O=C(CSc1nc2cc([N+](=O)[O-])ccc2n1-c1ccc(F)cc1)NC1CCS(=O)(=O)C1 (configuration not stated)	5.5%	-7.7%	18.1%[10 µM]	3.6%	-0.5%	-9.0%
CO[C@]1(NC(=O)Cc2cccs2)C(=O)N2C(C(=O)O)=C(COC(N)=O)CS[C@H]21	-8.3%[20.9 µM]	?	-7.8%[40.3 µM]	nt	-6.3%[25.5 µM]	-2.8%
CN(C)S(=O)(=O)N(CC(=O)Nc1ccc2ccccc2c1)c1ccccc1	-1.5%	-15.9%	5.62µM*	?	-3.7%	-19.4%
C=CCNC(=O)c1cc(Cl)ccc1Cl	-0.4%	2.2%	13.5%	2.7%	-1.9%	20µM*
O=C1C(=O)N(CNc2cccnc2)c2ccccc21	-1.2%	-2.7%	6.0%[10 µM]	9.2%	1.1%	15.8µM*
Cc1ccn(CC(=O)N/N=C/c2cc([N+](=O)[O-])ccc2O)n1	1.5%	?	nt	6.31µM*	12.6µM*	-15.9%
SMILES	ALDH1A1 inh	Lamin A splicing	HTT ATP protect	HTT aggregate	KDM4E inh	HPGD block
CCOC(=O)N1CCC2(CC1)OC(=O)C(C)=C2C(=O)NCc1ccc(C)cc1	nt	24.4%[46 µM]	nt	nt	nt	nt
CCOc1ccccc1Nc1cc(C)nc2nc(C)nn12	-5.6%	-1.3%	-7.7%	-5.2%	-5.9%	1.58µM*
O=C1CN=C(Nc2ccccc2Cl)N1Cc1ccc2c(c1)OCO2	6.1%	1.0%	-18.8%[1.9 µM]	8.1%	-12.4%	-0.3%
COc1ccc(S(=O)(=O)Nc2ccc(Cl)cn2)c(C)c1C	12.6µM*	?	2.2%[10 µM]	6.0%	-27.3%	-29.7%
CN(C)c1ccc(C=Nc2ccccc2C(N)=O)cc1	?	?	-109.6%	-8.0%	?	?
COC(=O)c1sccc1NC(=O)CSc1ccc(Cl)cc1	26.3%	13.9%	8.5%	12.0%	3.0%	-2.0%
Cc1ccc(NS(=O)(=O)c2ccc3c(c2)NC(=O)CCS3)c(Br)c1	nt	-25.7%[46 µM]	nt	nt	nt	nt
NC(N)=N/N=C/c1cc([N+](=O)[O-])ccc1O	?	-3.5%	-3.4%[10 µM]	4.4%	2.6%	-13.4%
O=C(c1cc(-c2ccc(Cl)cc2Cl)on1)N1CCN(C(=O)c2ccco2)CC1	2.82µM*	4.1%	14.9%	19.5%	-0.5%	10µM*
CCNC(=O)c1cc2ccccc2o1	10.1%	0.1%	nt	-1.2%	-4.1%	-4.4%
CC(/C=N/n1c(-c2ccccn2)n[nH]c1=S)=C\c1ccccc1	nt	nt	-3.1%[10 µM]	-14.2%[9.22 µM]	-6.1%	nt
Cc1ccc(Cl)cc1NC(=O)CSC(N)=O	1.58µM*	2.4%	-0.7%	-10.4%	-5.2%	-6.8%
O=Cc1ccc(-n2cc(C=O)c3ccccc32)cc1	11.2µM*	11.0%[46 µM]	8.6%[10 µM]	-10.0%	?	nt
CCn1c(SCC(=O)Nc2sc3c(c2C(N)=O)CCC(C)C3)nnc1-c1ccco1 (configuration not stated)	22.4µM*	-13.6%	-13.3%	-14.3%	-26.8%	?
COC(=O)c1ccc(NC(=O)CSc2ccccc2)cc1	5.0%	10.4%	11.6%[10 µM]	15.4%	1.0%	-12.7%
O=C(NC(NC1CCS(=O)(=O)C1)C(=O)c1cccs1)c1ccccc1 (configuration not stated)	-5.4%	6.0%	9.4%[10 µM]	12.6%	0.4%	-10.8%
Cn1cnc2c(N3CCCCC3)nccc21	?	-12.7%	-0.1%[10 µM]	6.4%	?	-21.6%
O=C(Nc1sc2c(c1C(=O)O)CCC2)c1ccccc1	6.2%	?	-33.4%	11.7%	-3.8%	17.8µM*
COc1cc(N=Nc2c(O)c3ccccc3[nH]c2=O)c(OC)cc1N=Nc1ccccc1	15.8µM*	-4.5%[46 µM]	-5.6%[10 µM]	3.3%[9.22 µM]	-9.2%	nt
